This is an account of results in PubChem BioAssay (NCATS).

In test [1] the test system is KB-3-1. Nature of the test: Cytotoxic Profiling of Annotated Libraries Using Quantitative High-Throughput Screening (AID 1296008). As to conditions: Five cell lines viability, CellTiter-Glo ATP luminescence, 48-72 h; max response: stronger effect = lower value. In outline: (§1)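 Cells exposed to compounds for 48 or 72 hr at 37 degrees Celsius. Viability read as ATP-coupled luminescence with CellTiter-Glo after 10 min at room temperature.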
(In general: Cellular ATP, detected with luciferase, serves as a proxy for viable cell number.)

Test [2] deals with NIH3T3. The test is described as above. As to conditions: Five cell lines viability, CellTiter-Glo ATP luminescence, 48-72 h; max response: stronger effect = lower value. The method in brief:
as §1

Test [3] concerns HEK293T. Nature of the test: qHTS assay to identify novel small-molecules to repurpose for Merkel cell carcinoma treatment (AID 1296009). Particulars: MCC and control cell lines, CellTiter-Glo viability, 72 h; at 44.8 µM (top of the series) unless noted. The method in brief:
(§2)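 CellTiter-Glo luminescence after 72 hr compound exposure at 37 degree celsius gave cell viability. Libraries NPC and MIPE were run as 8- and 11-point dose responses; RLUs normalized to DMSO (negative) and no-cell (cytotoxicity) controls.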

Test [4] has as its system NIH3T3. The test is described as above. Particulars: MCC and control cell lines, CellTiter-Glo viability, 72 h; at 44.8 µM (top of the series) unless noted. In outline: as §2
The subject of test [5] is HACAT. The test is described as above. As to conditions: MCC and control cell lines, CellTiter-Glo viability, 72 h; at 44.8 µM (top of the series) unless noted. The method in brief: as §2
Test [6] deals with MCC-13. The description is as above. As to conditions: MCC and control cell lines, CellTiter-Glo viability, 72 h; series mostly up to 46 µM. In outline: as §2
The test system of test [7] is MCC-26. Described as above. As to conditions: MCC and control cell lines, CellTiter-Glo viability, 72 h; series mostly up to 46 µM. In outline: as §2
The subject of test [8] is MKL-1. The description is as above. As to conditions: MCC and control cell lines, CellTiter-Glo viability, 72 h; series mostly up to 46 µM. The method in brief:
as §2

Test [9] deals with MKL-2. Described as above. As to conditions: MCC and control cell lines, CellTiter-Glo viability, 72 h; series mostly up to 46 µM. In outline: as §2
The subject of test [10] is UISO. The description is as above. Particulars: MCC and control cell lines, CellTiter-Glo viability, 72 h; series mostly up to 46 µM. In outline: as §2

“And” between values parts separate entries of the source, which are not always exact repeats. Equal entries are not always repeated. Records with an inconclusive call do not appear. The source made the active and inactive calls. The call rests on the fitted dose curve; in most records, active means well fitted inhibition curve with a large enough effect; inconclusive means small, poorly fitted or top-dose-only effect; inactive means flat fitted curve, though single readings scatter. Where a SMILES comes first, the peptide text is derived from it. [ ]: non-standard residue; d: D form. pGlu = O=C1CC[C@@H](C(=O)O)N1; Thz = O=C(O)[C@@H]1CSCN1
Further: nearly all actives have a fitted effect of over 60% in size.
On the % scale 0 is the no-effect control and ±100 the full control effect; potency means the concentration at half of the fitted maximal effect.

`CO/N=C(\C(=O)N[C@@H]1C(=O)N2C(C(=O)O)=C(COC(C)=O)CS[C@H]12)c1csc(N)n1` (stereo in doubt): the max response in test [1] was -7.91% (inactive).
On to `C[C@H](O)[C@H](O)[C@H]1CNc2nc(N)[nH]c(=O)c2N1`, for which the max response in test [1] was 14% (inactive). Also, the result in test [1], in test [2], in test [3] and in [4] was inactive.
Regarding `CS(=O)(=O)c1ccc(-n2nc(C(F)(F)F)cc2-c2ccc(F)cc2)cc1`, the max response in test [1] is -2.3% (inactive); in [2] it was -2.48% (inactive). In addition, the outcome in test [5] was inactive.
In the case of `COc1ccc(/C=C/C(=O)Nc2ccccc2C(=O)O)cc1OC`, the max response was -5.53% (inactive) and 8.2% (inactive) in test [1]; -8.92% (inactive) in test [2].
For `O=C(CS)Nc1ccccc1`, the max response is -19% (inactive) in test [1] and 0.87% (inactive) in test [2]. The compound was classed as inactive in test [5]. The Potency result in test [6] was “inactive”.
As to `COc1cc(NC(C)CCCN)c2ncccc2c1` (configuration not stated), the max response in test [1] was 20.7% (inactive). For the same compound, the compound was called inactive in test [2], in test [5] and in [4]. The Potency was 16.8 µM (active) in [6], 2.99 µM (active) in test [8], 4.22 µM (active) in test [9] and 3.35 µM (active) in test [10]. Further, in [7], the Potency result was “inactive”.
Consider `NS(=O)(=O)c1ccc(-n2nc(C(F)(F)F)cc2-c2ccc(Cl)cc2)cc1`, for which the max response was -3.63% (inactive) in [1] and -15.5% (inactive) in [2]. In test [5], the compound was called inactive.
With `CO[C@@]1(NC(=O)Cc2cccs2)C(=O)N2C(C(=O)O)=C(COC(N)=O)CS[C@@H]21`, the max response in [1] was -24.9% (inactive) and -6.96% (inactive). The call in test [2], in test [5], in test [3] and in [4] was inactive. Moreover, the Potency result in test [6], in test [7], in test [8], in test [9] and in test [10] was “inactive” in each case.
As to `COc1cc(/C=C/C(=O)CC(=O)/C=C/c2ccc(O)c(OC)c2)ccc1O`, the max response in test [1] is 44.3% (inactive).
In the case of `NCCO`, the max response in test [1] was -25.6% (inactive); in test [2], -0.614% (inactive). For the same compound, in [5], the outcome was “inactive [at 92 µM]”. The Potency result in test [6], in test [8], in test [9] and in test [10] was “inactive” in each case.
Regarding `C=CCN1C(=O)C(CC(C)C)NC1=S` (configuration not stated), the max response in [1] was 11.7% (inactive) and 6.26% (inactive).
As to `O=C1CC[C@@H](C(=O)N2CSC[C@H]2C(=O)O)N1` ([pGlu]-[Thz]-OH), the max response in [1] is -5.47% (inactive). The outcome in test [1], in [2] and in test [4] was inactive.
Take `CN(C)CCn1nnnc1SCC1=C(C(=O)O)N2C(=O)[C@@H](NC(=O)Cc3csc(N)n3)[C@H]2SC1`: in test [1], the max response was -1.99% (inactive). The compound was called inactive in test [2], in [5] and in test [4]. In addition, the Potency result in test [6], in [8], in [9] and in test [10] was “inactive” throughout.
With `C=CC(N)CCC(=O)O` (configuration not stated), in test [1], the max response is 3.37% (inactive).
The same measure, in the same setting: with `N=c1ccn2c(n1)O[C@H]1[C@H](O)[C@@H](CO)O[C@H]12` the figure was 33.6% (inactive); with `O=C(O)/C=C/C(O)c1ccc(Cl)cc1` (configuration not stated), -6.79% (inactive).
On to `Nc1c(CC(=O)O)cccc1C(=O)c1ccc(Br)cc1`, for which the max response was 0.539% (inactive) in test [1] and 2.91% (inactive) in [2]. The compound was classed as inactive in test [5]. Further, the Potency entry in test [6], in [7], in [8], in test [9] and in [10] was “inactive” each time.
Regarding `CCCOC(=O)c1ccc(O)cc1`, the max response is -6.63% (inactive) and -13.7% (inactive) in test [1]; 3.51% (inactive) in [2]. Also, the Potency result in test [6], in [7], in [8], in test [9] and in [10] was “inactive” throughout.
As for `O=[N+]([O-])c1ccc(CNc2nc(NCc3cccc(C(F)(F)F)c3)nc3nc[nH]c23)cc1`, the compound was classed as inactive in test [1], in test [2] and in test [4].
Regarding `C[N+]1(C)[C@@H]2CC(OC(=O)[C@H](CO)c3ccccc3)C[C@H]1[C@@H]1O[C@@H]12` (some centres not stated), in [2], the max response is 4.27% (inactive). Also, the compound was called inactive in test [5] and in test [3]. Besides, the Potency entry in [6], in test [8], in test [9] and in test [10] was “inactive” each time.
For `Fc1ccc2[nH]c(CN3CCN(c4ccccn4)CC3)cc2c1`, the max response in [2] is -28.5% (inactive).
As to `CN(C)c1ccc(C(=C2C=CC(=[N+](C)C)C=C2)c2ccccc2)cc1`, the max response in test [1] was -1.13% (inactive). Besides, the Potency in test [2] was 237 nM (active); in test [6], 0.0376 µM (active); in test [8], 0.0376 µM (active); in test [9] it was 0.0133 µM (active); in test [10], 0.0668 µM (active).
In the case of `O=c1cc(-c2ccccc2)oc2ccccc12`, the Potency in test [1] was 199 nM (active). For the same compound, the Potency result in [6] and in test [8] was “inactive” in each case.
With `CCCCCCOc1ccccc1C(N)=O`, the max response is 0.591% (inactive) in [1] and -8.29% (inactive) in [2]. The Potency result in test [6], in [8] and in test [9] was “inactive” throughout.
Consider `CN1[C@@H]2CC[C@H]1CC(OC(=O)C(CO)c1ccccc1)C2` (some centres not stated), for which the max response in [2] was 3.27% (inactive).
Consider `O=C(Nc1ccc2[nH]ncc2c1)C1CCC1`, for which the max response in test [2] is 4.63% (inactive).
Turning to `Cc1ccc(O)c(-n2nc3ccccc3n2)c1`, the max response in [1] is -10.3% (inactive); in test [2], 0.367% (inactive). The Potency entry in [6], in test [8], in test [9] and in [10] was “inactive” throughout.
Take `CCOC(=O)c1ccccc1O`: the max response in test [1] was -11.3% (inactive) and -16.2% (inactive); in [2], -7.47% (inactive). Also, the compound was classed as inactive in test [3]. Further, the Potency entry in test [6], in test [7], in [8], in test [9] and in [10] was “inactive” throughout.
